40 compounds from PubChem BioAssay (Tox21) can be followed below.

Results filed as inconclusive are left out. Activity calls are given as the source filed them. Calls come from the whole dose curve.
% is set by controls: 0 for no effect and ±100 for the full control effect.

This assay in a line: qHTS assay to identify small molecule antagonists of the estrogen receptor alpha (ER-alpha) signaling pathway using the BG1 cell line (AID 743080).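 Note: BG1 cells stimulated with 17beta-estradiol alongside compound; nearly all actives have a fitted effect of over 25% in size.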 Particulars: BG1Luc4E2 ERE-luciferase antagonist mode, luminescence; series mostly up to 70.3 µM; activity change, negative = inhibition: at the top concentration. From the text: National Center for Advancing Translational Sciences [NCATS]
NIH Chemical Genomics Center [NCGC]
U.S. Environmental Protection Agency [EPA]
National Institutes of Environmental Health Sciences [NIEHS]
National Toxicology Program [NTP]
U.S. Food and Drug Administration [FDA]
Estrogen receptor (ER), a nuclear hormone receptor, plays an important role in development, metabolic homeostasis and reproduction. Endocrine disrupting chemicals (EDCs) and their interactions with steroid hormone receptors like ER causes disruption of normal endocrine function. Therefore, it is important to understand the effect of environmental chemicals on the ER signaling pathway. To identify ER antagonists, BG1-Luc-4E2 cell line (provided by Dr. Michael Denison from University of California) has been used to screen the Tox21 10K compound library. BG1Luc4E2 cell line endogenously expresses full-length ER-alpha and is stably transfected with a plasmid containing four estrogen responsive elements (ERE) upstream of a luciferase reporter gene.
Tox21 Assay Protocol Summary:
BG1-Luc-4E2 cells were cultured in phenol red free assay medium containing 10% charcoal stripped FBS for 5 days before the assay was performed. The cells were dispensed at 4,000 cells/4 uL of assay medium per well into white wall/solid-bottom 1536-well plates using a Multidrop Combi (ThermoFisher Scientific, Waltham, MA) dispenser. The assay plates were incubated at a 37C and 5% CO2 for 24 h, and then 23 nL of compounds dissolved in DMSO, positive controls or DMSO only was transferred to the assay plate using a Pintool station (Kalypsys, San Diego, CA), followed by addition of 1 uL of 17beta-estradiol in assay medium using a Flying Reagent Dispenser (Aurora Discovery, San Diego, CA). After the plates were incubated at 37 C and 5% CO2 for 21.5 h, 1 uL of CellTiter-Fluor reagent (Promega, Madison, WI) of measuring cytotoxicity was added using Flying Reagent Dispenser (FRD) to each well. The assay plates were incubated at 37 C and 5% CO2 for additional 30 min and the fluorescence intensity was quantified by a ViewLux plate reader (PerkinElmer, Shelton, CT). For measuring luciferase reporter gene activity, 4 uL of ONE-Glo reagent (Promega) was added to each plate using an FRD and luminescence was quantified by a ViewLux plate reader after 30 min incubation at room temperature.
Background: In qHTS, concentration-response curves come from the screen itself.
With `CCO[Si](CCC1CCC2OC2C1)(OCC)OCC` (stereo not given), the “activity change, negative = inhibition” value was 9.68% (inactive).
The same measure, in the same setting: for `CC(C[N+](C)(C)C)OC(N)=O` (stereo not given) the value was 0.407% (inactive); for `CC1(C)C(O)C(C)(C)C1O` (stereo not given), 0.259% (inactive).
As to `Cc1cc(O)cc2c1O[C@](C)(CCC[C@H](C)CCC[C@H](C)CCCC(C)C)CC2`, the call was inactive.
On to `NS(=O)(=O)c1cc(C(=O)O)cc(N2CCCC2)c1Oc1ccccc1`, for which the “activity change, negative = inhibition” value is -3.61% [at 32.5 µM] (inactive).
With `O=S(O)CO`, the outcome was inactive.
For `Cc1ccc(=O)n(-c2ccccc2)c1`, the “activity change, negative = inhibition” value is 1.08% (inactive).
The same measure, in the same setting: for `CCCc1cc(C(N)=S)ccn1` the value was -1.28% (inactive); for `CCCCCCCCCCCC`, 16.7% (inactive).
As to `CCOC(=O)Nc1ccc(NCc2ccc(F)cc2)nc1N`, the outcome was inactive.
`CC(C)(C)c1nnc(NS(=O)(=O)c2ccccc2)s1`: the “activity change, negative = inhibition” value is -1.91% (inactive).
`COC(=O)c1c(Cl)c(Cl)c(C(=O)OC)c(Cl)c1Cl`: the compound was called inactive.
As to `CCC(=O)OC(C)c1ccccc1` (stereo not given), the “activity change, negative = inhibition” value is -4.79% (inactive).
Turning to `NC(=O)c1ccc(N)cc1`, the “activity change, negative = inhibition” value was 0.898% (inactive).
On the same count and under the same terms, for `C[C@@H]1CCN(C(=O)[C@H](CCCN=C(N)N)NS(=O)(=O)c2cccc3c2NC[C@H](C)C3)[C@@H](C(=O)O)C1` the value was 10.7% (inactive); for `O=C1CCCN1C1CCCCC1`, -1.79% (inactive); for `COC(=O)NN`, 7.78% [at 95 µM] (inactive).
As for `O=C1CCCCCCCCCCCN1`, the result was inactive.
Consider `NC(=O)COCCN1CCN(C(c2ccccc2)c2ccc(Cl)cc2)CC1` (stereo not given), for which the “activity change, negative = inhibition” value was -10.5% (inactive).
On to `C=C(C)C(=O)OCCCCCCCC(C)C`, for which the “activity change, negative = inhibition” value was 1.66% [at 95 µM] (inactive).
The same measure, in the same setting: for `CCOC(C)(C)C` the value was 2.64% [at 95 µM] (inactive); for `NC(=O)Nc1ccccc1`, 6.41% (inactive); for `Cc1c(O)cccc1O`, -0.696% [at 95 µM] (inactive).
Same read-out and setting: for `O=C1NC(=O)[C@@]2(CCOc3ccc(F)cc32)N1` the value was 5.29% (inactive); for `CC(C)c1cc2c(cc1S(=O)(=O)O)[C@@]1(C)CCC[C@@](C)(C(=O)O)[C@@H]1CC2`, 1.43% (inactive).
The same measure, in the same setting: to `CN(C)CCCSc1ccccc1NC(=O)/C=C/c1ccccc1` belongs 14.2% (inactive); to `CN1C(=O)N(C)C(O)C1O` (stereo not given), 1.98% (inactive); to `CC(C)(CC(=O)O)C(=O)O`, -1.32% (inactive).
With `CC(C)OC(=O)c1ccccc1`, the “activity change, negative = inhibition” value was -1.33% [at 95 µM] (inactive).
Still for that read-out and setting: to `OCCOc1ccc(OCCO)cc1` belongs 3% [at 95 µM] (inactive); to `O=C1CC2CC1C1CCCC21` (stereo not given), 6.37% (inactive).
Still for that read-out and setting: for `CC(C)(O)C#CC(C)(C)O` the value was -2.29% [at 95 µM] (inactive); for `CCOC(=O)[C@H](CCc1ccccc1)N[C@@H](C)C(=O)N1[C@H](C(=O)O)C[C@@H]2CCC[C@@H]21`, 2.41% (inactive).
The same measure, in the same setting: to `Nc1c[n+](N2CCOCC2)no1` belongs 0.0404% (inactive); to `O=C(O)Cc1ccc(CCNS(=O)(=O)c2ccc(Cl)cc2)cc1`, -9.11% (inactive).
As for `O=c1n(CCO)c(=O)n(CCO)c(=O)n1CCO`, the result was inactive.
As for `ClC(Cl)(Br)Br`, the “activity change, negative = inhibition” value is -2.82% (inactive).
In the case of `CC(C(=O)O)c1ccc(CC2CCCC2=O)cc1` (stereo not given), the “activity change, negative = inhibition” value is -0.447% (inactive).
On the same count and under the same terms, for `OC1CCCCC1c1ccccc1` (stereo not given) the value was 0.951% (inactive); for `Cc1ccc(C#N)cc1`, -4.86% (inactive).
